Compound activity deposited in PubChem by several laboratories.
The list is not random: actives were taken first. Their share in the collection is about 4.2%.
NALP1 yeast inh – inhibitors of NALP1 inflammasome in yeast; AID 2071; hit rate 0.61% among 280,000; inhibition, % at 10 µM; S. cerevisiae NALP1/ASC/caspase-1 growth, X-gal OD620, 72 h; in the data active = inhibition mostly above about 24%, no sharp cut-off; inactive = mostly below about 32%
TIM10 inh – growth inhibitors of TIM10 yeast strain; S. cerevisiae TIM10 strain growth, BacTiter-Glo luminescence, 24 h; inhibition, % at 10 µM; hit rate 1.4% among 330,000;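 active = inhibition of 40% or more at the single tested concentration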;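 also: wild-type TIM10 isogenic control strain grown at permissive 25 °C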
V-ATPase pHluor – regulators of yeast V-ATPase proton transport; S. cerevisiae, pHLuorin cytosolic pH fluorescence; AID 504577; response, % at 10 µM; hit rate 0.37% among 350,000; in the data active = response mostly above about 7.3%, no sharp cut-off; inactive = mostly below about 5.4%; also: actives read high
tim10-1 inh – growth inhibitors of tim10-1 mutant yeast; S. cerevisiae tim10-1 ts strain growth, BacTiter-Glo, 24 h; inhibition, % at 20 µM; hit rate 2.2% among 330,000; AID 463190;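 active = inhibition of at least 40%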;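 also: mutant grown at 25 °C; 0% = DMSO wells with yeast and 100% = wells holding no yeast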
tim23-1 inh – tim23-1 yeast growth inhibition; S. cerevisiae tim23-1 growth, BacTiter-Glo luminescence, 24 h; inhibition, % at 20 µM; hit rate 1.3% among 330,000; AID 463212;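 active = growth inhibition of the mutant yeast at or above 50%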;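 also: temperature-sensitive mutant grown at 25 °C; plate controls were DMSO-treated mutant yeast for no effect and medium wells lacking yeast for full effect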
NALP3 yeast inh – blocks the NALP3 inflammasome reconstituted in yeast | Yeast reconstituted NLRP3/ASC/caspase-1, beta-gal luminescence, 24 h | AID 2825 | inhibition, % at 10 µM | hit rate 0.39% among 330,000;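 active = inhibition of 50% or more; inactive = inhibition below 50%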;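 also: plate controls were induced DMSO wells for no effect and uninduced yeast grown without galactose for full effect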
tim10-1 confirm – tim10-1 yeast growth inhibition, confirmed. inhibition, % at 20 µM. shares compounds with tim10-1 inh. hit rate 56% among 7,400. S. cerevisiae tim10-1 ts strain growth, BacTiter-Glo, 24 h;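 active = inhibition of yeast growth at or above a set limit in either of two repeat tests at 20 µM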;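 also: tim10-1 mutant grown at permissive 25 °C to find synthetic lethal compounds; 0% = DMSO yeast wells and 100% = medium wells without yeast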
tim10 confirm – confirmation of TIM10 yeast growth inhibitors; shares compounds with TIM10 inh; S. cerevisiae tim10 strain growth, BacTiter-Glo luminescence, 24 h; inhibition, % at 10 µM; hit rate 63% among 4,600; AID 463215;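 active = inhibition of yeast growth at or above a set limit in either of two replicates at 10 µM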;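 also: this counterscreen used the strain with wild-type TIM10; 0% = yeast with DMSO and 100% = medium wells lacking yeast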
tim23-1 confirm – confirmation of tim23-1 mutant yeast growth inhibitors; shares compounds with tim23-1 inh; S. cerevisiae tim23-1 growth, BacTiter-Glo luminescence, 24 h; inhibition, % at 20 µM; hit rate 83% among 4,400; AID 463218;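 active = inhibition above about 39% in either of two replicate wells at 20 µM, limit read from the data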;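 also: temperature-sensitive tim23-1 mutant grown at 25 °C; 0% = DMSO wells with yeast and 100% = medium wells without yeast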
V-ATPase pH SP – regulators of yeast V-ATPase proton transport | shares compounds with V-ATPase pHluor | S. cerevisiae pHLuorin cytosolic pH | response, % at 10 µM | hit rate 2% among 980; in the data active = response above about 24%;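 also: plate controls were vehicle wells for no effect and positive control wells for full effect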
* hit, by the source's call; . = no result given.

SMILES	NALP1 yeast inh	TIM10 inh	V-ATPase pHluor	tim10-1 inh	tim23-1 inh	NALP3 yeast inh	tim10-1 confirm	tim23-1 confirm	others
COc1c(O)c(O)c2oc(-c3ccccc3)cc(=O)c2c1OC	-13	40*	11*	50*	59*	42	33*	56*	tim10 confirm=31*;V-ATPase pH SP=2
Cc1cccc(OCC(=O)O/N=C(\N)Cc2ccc(Cl)cc2)c1	.	72*	-3	57*	75*	27	40*	70*	tim10 confirm=84*
CN(CC(=O)N1CCCC1)S(=O)(=O)c1ccc(Cl)cc1	2	6	2	7	8	3	.	.
COc1ccc(C)cc1NC(=O)CN(C)C1CCCCC1	17	2	0	-5	9	8	.	.
COc1ccccc1-c1nc2cc3ccccc3cc2nc1-c1ccccc1	18	25	-2	34	34	10	.	.
Cc1sc(N)nc1-c1ccc(Oc2ccccc2)cc1	95*	29	-2	40*	69*	37	50*	57*
Cc1c(C(=O)Nc2ccc3c(c2)OCCO3)sc2nc(-c3ccccc3)cn12	0	-19	-1	-39	19	22	.	.
COC(C/C=C\C(=O)[C@@H](C)OCc1ccccc1)OC	.	30	.	41*	52*	17	29	45*
COCCn1c(-c2ccc(OC)cc2)cnc1SCC(=O)Nc1ccc(OC)cc1OC	25	-12	-5	30	24	34	.	.
N/C(=N\OC(=O)c1cccs1)c1cccc(Br)c1	13	90*	3	57*	80*	5	59*	51*	tim10 confirm=86*
CCOC(=O)c1sc2nc(NC(=O)C(C)(C)C)sc2c1C	4	41*	6	55*	63*	37	31*	57*	tim10 confirm=44*
O=[N+]([O-])c1ccccc1S(=O)(=O)Nc1ccc(S(=O)(=O)Nc2nccs2)cc1	-9	51*	-1	61*	63*	7	63*	56*	tim10 confirm=54*
CC(C)OC(=O)C(C(=O)C(F)(F)F)c1cc(NS(=O)(=O)c2ccc3ccccc3c2)c2ccccc2c1O (configuration not stated)	23	18	-4	32	32	17	.	.
O=C(Cc1c(F)cccc1Cl)c1ccc(O)cc1O	16	56*	-1	48*	67*	39	60*	68*	tim10 confirm=58*
Cc1cccc(N2CC(C(=O)Nc3nnc(SCc4ccccn4)s3)CC2=O)c1 (configuration not stated)	-12	2	1	10	15	2	.	.
O=C(COc1ccc(Cl)cc1Br)NC(=O)NC1CCCC1	.	15	-1	51*	52*	28	39*	63*
CN(Cc1ccc(F)cc1)C(=O)c1cc(COc2ccc(-n3cncn3)cc2)on1	6	41*	-1	53*	59*	13	37*	43*	tim10 confirm=35*
CCOC(=O)/C(C#N)=C1\C(=O)N(Cc2ccccc2)c2ccccc21	7	31	10*	43*	53*	13	30	53*	V-ATPase pH SP=6
Cc1cc(C)n(CCC(=O)N/N=C/c2ccc(O)cc2)n1	6	-12	1	16	8	7	.	.
COc1ccc(NC(=O)c2sc3ncn(CC(=O)N4CCN(c5ccccn5)CC4)c(=O)c3c2C)cc1OC	24	8	1	-4	-6	3	.	.
O=c1c2c([N+](=O)[O-])cc([N+](=O)[O-])cc2nc2ccccn12	17	37	-2	42*	85*	9	68*	87*
COc1ccccc1NC(=O)Nc1ccc(-n2ccc(C(F)(F)F)n2)cc1	4	30	1	54*	64*	16	50*	60*
COc1ccc(C(=O)/C=C2/C(=O)Nc3ccccc32)cc1OC	-5	76*	3	64*	80*	26	65*	57*	tim10 confirm=73*
COc1ccc(N(C)S(=O)(=O)c2ccc(Cl)c(C(=O)NNC(=O)c3ccccc3O)c2)cc1	.	11	0	16	25	5	.	.
Cc1cccc(OCC(=O)Nc2ccc(C(=O)Nc3ccccc3C(=O)O)cc2)c1	.	.	-2	.	.	.	.	.
SMILES	NALP1 yeast inh	TIM10 inh	V-ATPase pHluor	tim10-1 inh	tim23-1 inh	NALP3 yeast inh	tim10-1 confirm	tim23-1 confirm	others
Nc1ncnc2oc(-c3ccco3)c(-c3ccco3)c12	-6	-6	-2	9	10	17	.	.
S=C(c1ccc(-c2ccc(Cl)cc2)o1)N1CCCCC1	.	6	0	22	10	6	.	.
COc1ccc(/C=C2\SC(N3CCc4ccccc4C3)=NC2=O)cc1	55	53*	2	55*	65*	25	50*	52*	tim10 confirm=-14
CCOC(=O)C1NN=C(C(=O)c2ccccc2)C1c1ccccc1 (configuration not stated)	14	18	0	16	26	4	.	.
Cc1ccc(C(c2cc(Cl)c3cccnc3c2O)N2CCN(C)CC2)cc1 (configuration not stated)	-8	8	-1	41*	55*	38	25	80*
O=C1N(c2ccc(Cl)cc2)C(c2ccccc2)N2CCCN12 (configuration not stated)	21	-15	4	-12	-4	2	.	.
Nc1ccc(C(=O)NC2CCSc3ccccc32)cc1[N+](=O)[O-] (configuration not stated)	-1	3	-3	16	18	20	.	.
CC1CCN(C(=O)C2c3ccccc3C(=O)N3CCc4ccccc4C23)CC1 (configuration not stated)	-1	29	-2	35	27	15	.	.
CCOC(=O)CN1C(=O)C(=O)N(Cc2c(C)cc(C)cc2C)C1=O	12	-11	-2	0	-7	6	.	.
Cc1ccc([N+](=O)[O-])cc1NC(=S)NC(=O)C(C)(C)C	-8	15	-3	16	26	28	.	.
COc1ccc(OC)c(C2Nc3nc4ccccc4n3C(C)=C2C(=O)Nc2ccc(C)cc2C)c1 (configuration not stated)	-12	28	-2	19	22	-4	.	.
c1ccc(CCNC2=NCCCS2)cc1	8	-77	-4	-32	-130	0	.	.	V-ATPase pH SP=7
COc1ccc2c(c1)CC/C2=N\OC(=O)c1ccccc1C	-5	73*	-3	43*	70*	37	31	75*	tim10 confirm=87*
